High-throughput results (PubChem BioAssay)
Efa HMGR inh – E. faecalis class II HMG-CoA reductase inhibition; purified E. faecalis HMGR, NADPH absorbance 340 nm kinetic; inhibition, % at 10 µM; 0.41% of 190,000 active; AID 1066;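 active = inhibition above a set limit, the median over all tested compounds plus 3 SD, cut at about 9.5% in these data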;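 also: enzyme runs in reverse so mevalonate oxidation gives rising NADPH absorbance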
Insulin prom up – MIN6 insulin promoter up-regulation; z-score at 5 µM; MIN6 insulin promoter-GFP reporter, high-content imaging; active compounds read high; 0.3% of 190,000 active; AID 1625;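 active = z-score above 3 at 5 µM with at least 500 cells counted in the well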
INS promoter inh – TRM-6 insulin promoter activity inhibition | TRM-6 cells (human fetal islet line), insulin promoter-eGFP reporter, imaging; reporter expression induced with tamoxifen | inhibition, % at 2 µM | 0.9% of 130,000 active | AID 1273;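 active = inhibition above the mean plus 3 SD, with well images judged a real hit on visual review, cut at about 60% in these data, passing the limit was not always enough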
Autophagy HCS – autophagy modulation, high-content screen. 0.98% of 190,000 active. MEF GFP-LC3 puncta imaging; test concentration mostly 10 µM. AID 463193. calls only at 10 µM (by protocol);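 active = percentage of spot-positive cells more than 3 SD above its plate mean, without a fluorescence outlier flag or 80% toxicity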
Numbers stand for hits; 0 = inactive; - = not tested or not shown; + = active, no number. This is a sample that favours compounds with a hit; in the whole collection about 1.9% have one here.

SMILES | Efa HMGR inh | Insulin prom up | INS promoter inh | Autophagy HCS
Cc1nnc(NC(=O)CSc2nnc(NC(=O)C(C)(C)C)s2)s1 | 0 | 0 | 0 | 0
CCC(CC)C(=O)OCC(=O)Nc1ccc(S(=O)(=O)N2CCOCC2)cc1OC | 0 | 0 | 0 | 0
O=C1S/C(=C/c2ccccc2)C(=O)N1CC(O)Cn1c2ccccc2c2ccccc21 (configuration not stated) | 0 | 0 | 0 | 0
CCN1/C(=C2\SC(=S)N(Cc3ccccc3)C2=O)Sc2ccccc21 | 0 | 0 | - | +
Cc1ccc(Cn2nnc3c(=O)[nH]c(C4CCN(S(=O)(=O)c5ccccc5)CC4)nc32)cc1 | 0 | 0 | - | 0
CC(C)(C)CC(=O)NCCc1csc(-c2ccccc2)n1 | - | 0 | - | -
CN(C)c1ccc(/C=C2\SC(=O)N(CCc3nnc(N)s3)C2=O)cc1 | - | 3.27 | - | -
CN(Cc1nc2ccccc2n1C)S(=O)(=O)c1ccc(F)cc1 | 0 | 0 | 93 | 0
CC/C(=N\NC(=O)CSc1ncccn1)c1ccc2c(c1)OCCO2 | 0 | 0 | - | 0
O=C(NCc1n[nH]c(=S)n1-c1ccc(Br)cc1)c1cccs1 | 0 | 0 | 0 | 0
COc1ccc(CN2C3CCCC2CC(NC(=O)Nc2ccccc2)C3)cc1 (configuration not stated) | - | 0 | 81 | 0
Cc1ccc(-c2cc(NC(=O)CCl)n(-c3ccccc3)n2)cc1 | 0 | - | 0 | +
O=C(O)c1ccc2c(c1)N(Cc1ccccc1)C(=O)c1ccccc1S2 | - | 0 | - | -
Cc1nn(C)cc1CNC(=O)C1C2CCC(O2)C1C(=O)O (configuration not stated) | 0 | 0 | - | 0
COc1ccc(NC(=O)/C(Cl)=C(/Cl)S(=O)(=O)Cc2ccccc2)cn1 | 0 | - | 0 | +
COc1ccc(C(=O)NCc2ccc(-n3cccc3)cc2)cc1OC | 0 | - | - | 0
c1ccc(CCn2nnnc2C(c2cccs2)N2CCOCC2)cc1 (configuration not stated) | 0 | 0 | - | -
O=C(O)CC(NC(=O)COc1ccccc1)c1cccc([N+](=O)[O-])c1 (configuration not stated) | 0 | - | 0 | 0
Cc1ccc(C)c(S(=O)(=O)NC(C)C(=O)Nc2ccc(-c3nc4ccccc4s3)cc2)c1 (configuration not stated) | 0 | 0 | - | 0
COc1cc(N2CCCC2)c(OC)cc1/C=C(/C#N)c1ccc(F)cc1 | 0 | - | 0 | +
O=c1[nH]c(CN2CCN(c3ccccc3O)CC2)nc2ccccc12 | 0 | 0 | 0 | 0
Cc1ccc(S(=O)(=O)N2CCC(c3nc4c(nnn4Cc4ccccc4)c(=O)[nH]3)CC2)cc1 | 0 | 0 | - | +
N#C/C(=C\c1cccs1)C(=O)c1ccccc1Cl | - | 0 | - | -
N/C(=N\OC(=O)C1CC1)c1ccc([N+](=O)[O-])s1 | - | 0 | - | -
CN(C)CCCNC(=O)c1cc(C(=O)C2CCCCC2)c[nH]1 | 16.8 | 0 | - | 0
SMILES | Efa HMGR inh | Insulin prom up | INS promoter inh | Autophagy HCS
CCCCNC(=O)CCN1N=C(c2ccccc2)CCC1=O | 0 | 0 | 0 | 0
Cc1nn2c(Nc3ccc(F)cc3)c3c(nc2c1-c1ccccc1)CCC3 | 0 | 0 | 86.7 | 0
CC(=O)Nc1ccc(NC2=Nc3ccccc3N3C2=Nc2c(c(C)nn2-c2ccccc2)C3c2ccccc2)cc1 (configuration not stated) | 0 | 0 | 0 | 0
CCN(CC)c1cc(C)c2cc(NC(=O)c3cccs3)ccc2n1 | 0 | 0 | 0 | +
COc1ccccc1NCC(=O)NNC(C)C(=O)Nc1cccc(Cl)c1 (configuration not stated) | 0 | 0 | 0 | +
CCN(CC)c1ccc(/C=N/N=C(N)N)c(O)c1 | 0 | 0 | - | +
COc1cc(OC)c(OC)cc1/C=N/NC(=S)NCCN1CCOCC1 | 0 | 0 | - | +
O=C(CN1C(=O)C2C3C=CC(C3)C2C1=O)Nc1cccc(S(=O)(=O)N2CCCC2)c1 (configuration not stated) | 0 | 0 | 100 | 0
COc1ccc2nc(N3C(=O)/C(=C/c4ccccc4)NC3=S)sc2c1 | 0 | 0 | 0 | +
CN(C)C(=O)CN(c1ccc2c(c1)OCO2)S(C)(=O)=O | 0 | 3.6 | 71 | 0
CCOc1ccc2nc(N3CCCCCC3)sc2c1 | 0 | - | 0 | 0
CN(C)c1ccc(/C=C2\SC(=O)N(CC(O)Cn3c4ccccc4c4ccccc43)C2=O)cc1 (configuration not stated) | 0 | - | - | +
O=[N+]([O-])c1ccccc1OCCOCCOc1cccc2cccnc12 | 11.7 | 0 | 0 | 0
COc1ccc(N2C(=O)CC(N3CCC(O)(c4ccc(Cl)cc4)CC3)C2=O)cc1 (configuration not stated) | 0 | 0 | 0 | 0
NC(=O)c1ccsc1NC(=O)Cc1ccc([N+](=O)[O-])cc1 | 0 | 0 | 0 | 0
O=C(CN1C(=O)C2CC=CCC2C1=O)Nc1ccc(S(=O)(=O)N2CCOCC2)cc1 (configuration not stated) | 0 | 0 | 73 | 0
Cc1ccc(C(=O)O)cc1NC(=O)CCc1ccccc1 | 0 | 0 | 0 | +
CC1(C)CC(=O)C2=C(C1)OC(N)=C(C#N)C21CCN(Cc2ccccc2)CC1 | 0 | 0 | 0 | 0
CCOC(=O)CNC(=O)c1cn(C)c(=O)c2cc(OC)c(OC)cc12 | 0 | 3.18 | - | 0
CC(=O)N1CCN(c2ccc(NC(=O)C(C)Oc3ccc(Cl)cc3Cl)cc2)CC1 (configuration not stated) | 0 | 0 | 0 | 0
CC(=O)Oc1ccc(/C=N/NS(=O)(=O)c2ccccc2)cc1 | 0 | 0 | 0 | 0
CCOC(=O)c1c2ccc(OCC(=O)N/N=C/c3ccc(Cl)cc3)cc2n2ccccc12 | 0 | 0 | - | +
CCN(CC)c1ccc(N=Cc2ccc(N(CC)CC)cc2O)cc1 | 0 | 0 | 0 | 0
COc1ccc(OCCCn2cc(/C=C3/C(=N)N4C=C(C)SC4=NC3=O)c3ccccc32)cc1 | 0 | 0 | 0 | +
O=C1c2ccccc2C(=O)N1c1ccc(-c2nc3ccccc3o2)cc1 | 0 | 0 | - | +
SMILES | Efa HMGR inh | Insulin prom up | INS promoter inh | Autophagy HCS
CN1CCN(c2ccc(C(=O)c3ccccc3)cc2[N+](=O)[O-])CC1 | 0 | 0 | 67 | 0
CCOC(=O)C1(CC/C(C)=N\NC(N)=O)CC(C)(C)OC1=O (configuration not stated) | 0 | - | - | +
CCOCC(=O)Nc1ccc(OCc2ccccc2)cc1 | 0 | 0 | - | +
CC(C)NC(=O)c1onc(CSc2ccc(F)cc2)c1C(=O)O | 0 | 0 | 89.2 | 0
COc1ccc2oc(C(=O)c3ccccc3)c(NC(=O)CN3CCN(C)CC3)c2c1 | 0 | 0 | - | +
CCOC(=O)c1c(-c2ccccc2)csc1NC(=O)/C(C#N)=C/c1ccc(O)c(OC)c1 | 0 | 0 | - | +
COc1ccc(C(C)=O)cc1CSc1nc2cc(Cl)ccc2o1 | 0 | 0 | 74.1 | 0
COc1ccc(NC(=O)c2cncc(Br)c2)cc1S(N)(=O)=O | 0 | 0 | 0 | 0
COc1ccc(OCC(=O)OC2CCN(C)CC2)cc1 | 0 | 0 | 0 | 0
Cc1c(C(c2ccc([N+](=O)[O-])cc2)c2c(C)n(C)n(-c3ccccc3)c2=O)c(=O)n(-c2ccccc2)n1C | 0 | 4.14 | - | 0
Cc1ccccc1OCc1nc(-c2ccc(NC(=O)c3ccc4c(c3)OCO4)cc2)no1 | 0 | 0 | - | +
O=C(O)/C=C/c1cnc2ccccc2c1 | 0 | 0 | - | 0
O=C(CCSc1nnc(-c2ccncc2)o1)Nc1cccc2ccccc12 | 0 | - | 0 | 0
Cc1ccccc1NC(=S)NCCO | 0 | 0 | - | +
